Assay results from PubChem BioAssay AID1159580 (chemical genetic matrix, 2015).
In all, about 5,500 compounds went through this assay and about 2,000 (36%) were called active. About 18% were inconclusive and are not listed. No stated cut-off is given here; in the data, active means normalized growth mostly below about 0.91 (no sharp cut-off); inconclusive means no clear call, values can overlap the other calls; inactive means mostly above about 0.92. This is one part of the list.

Assay: chemical genetic growth profiling, strain panel (AID 1159580);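 further: tested at 20 µM; growth read once vehicle control cultures reached saturation at 30 °C; 1 = growth at the plate median or of vehicle wells; lower values mean less growth of the strain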
Settings: growth OD

Measured: normalized growth

COC1=C(OC)C(=O)C(C/C=C(\C)CC/C=C(\C)CC/C=C(\C)CC/C=C(/C)CC/C=C(\C)CC/C=C(\C)CC/C=C(\C)CC/C=C(\C)CC/C=C(\C)CCC=C(C)C)=C(C)C1=O
inactive: S. cerevisiae deletion strains, locus YJR043C, strain POL32, active compounds read low 1.03 | S. cerevisiae deletion strains, locus YJR066W, strain TOR1, active compounds read low 0.982 | S. cerevisiae deletion strains, locus YKL009W, strain mrt4, active compounds read low 1.07 | S. cerevisiae deletion strains, locus YKL068W, active compounds read low 0.99 | S. cerevisiae deletion strains, locus YKL085W, strain MDH1 (second series), active compounds read low 1 | S. cerevisiae deletion strains, locus YKL085W, strain MDH1, active compounds read low 1 | S. cerevisiae deletion strains, locus YKL160W, strain elf1, active compounds read low 0.988 | S. cerevisiae deletion strains, locus YKR001C, strain vps1, active compounds read low 0.999 | S. cerevisiae deletion strains, locus YKR026C, strain gcn3, active compounds read low 0.986 | S. cerevisiae deletion strains, locus YKR091W, strain srl3, active compounds read low 0.98 | S. cerevisiae deletion strains, locus YLL001W, strain dnm1, active compounds read low 0.974 | S. cerevisiae deletion strains, locus YLL026W, active compounds read low 1 | S. cerevisiae deletion strains, locus YLL041C, strain sdh2, active compounds read low 0.973 | S. cerevisiae deletion strains, locus YLR027C, strain aat2, active compounds read low 0.988 | S. cerevisiae deletion strains, locus YLR039C, strain RIC1, active compounds read low 1.04 | S. cerevisiae deletion strains, locus YLR058C, strain SHM2, active compounds read low 0.985 | S. cerevisiae deletion strains, locus YLR102C, strain apc9, active compounds read low 0.994 | S. cerevisiae deletion strains, locus YLR113W, strain HOG1, active compounds read low 0.986 | S. cerevisiae deletion strains, locus YLR221C, strain rsa3, active compounds read low 0.97 | S. cerevisiae deletion strains, locus YLR258W, strain gsy2, active compounds read low 0.982 | S. cerevisiae deletion strains, locus YLR262C, strain YPT6 (second series), active compounds read low 0.942 | S. cerevisiae deletion strains, locus YLR262C, strain YPT6, active compounds read low 0.972 | S. cerevisiae deletion strains, locus YLR268W, strain sec22, active compounds read low 1.03 | S. cerevisiae deletion strains, locus YLR320W, strain mms22, active compounds read low 0.991 | S. cerevisiae deletion strains, locus YLR330W, strain CHS5, active compounds read low 1.01 | S. cerevisiae deletion strains, locus YLR342W, strain FKS1 (second series), active compounds read low 1.1 | S. cerevisiae deletion strains, locus YLR342W, strain FKS1, active compounds read low 0.96 | S. cerevisiae deletion strains, locus YLR357W, strain rsc2, active compounds read low 0.987 | S. cerevisiae deletion strains, locus YLR370C, strain arc18, active compounds read low 0.953 | S. cerevisiae deletion strains, locus YLR371W, strain rom2, active compounds read low 0.99 | S. cerevisiae deletion strains, locus YLR384C, strain iki3, active compounds read low 0.988 | S. cerevisiae deletion strains, locus YLR418C, strain cdc73, active compounds read low 0.997 | S. cerevisiae deletion strains, locus YML016C, strain PPZ1, active compounds read low 1.01 | S. cerevisiae deletion strains, locus YML032C, strain rad52, active compounds read low 0.971 | S. cerevisiae deletion strains, locus YML120C, strain ndi1, active compounds read low 0.985 | S. cerevisiae deletion strains, locus YML124C, strain tub3, active compounds read low 0.99 | S. cerevisiae deletion strains, locus YMR058W, strain fet3, active compounds read low 0.977 | S. cerevisiae deletion strains, locus YMR078C, strain ctf18, active compounds read low 0.992 | S. cerevisiae deletion strains, locus YMR125W, strain sto1, active compounds read low 0.972 | S. cerevisiae deletion strains, locus YMR129W, active compounds read low 0.974 | S. cerevisiae deletion strains, locus YMR205C, strain PFK2, active compounds read low 1.01 | S. cerevisiae deletion strains, locus YMR223W, strain ubp8, active compounds read low 1.01 | S. cerevisiae deletion strains, locus YMR231W, strain pep5, active compounds read low 0.981 | S. cerevisiae deletion strains, locus YMR307W, strain GAS1, active compounds read low 1.13 | S. cerevisiae deletion strains, locus YNL067W, strain RPL9B, active compounds read low 0.995 | S. cerevisiae deletion strains, locus YNL071W, strain lat1, active compounds read low 0.965 | S. cerevisiae deletion strains, locus YNL183C, strain NPR1, active compounds read low 0.982 | S. cerevisiae deletion strains, locus YNL209W, strain ssb2, active compounds read low 0.971 | S. cerevisiae deletion strains, locus YNL233W, strain BNI4, active compounds read low 1 | S. cerevisiae deletion strains, locus YNL248C, strain rpa49, active compounds read low 0.974 | S. cerevisiae deletion strains, locus YNL250W, strain rad50, active compounds read low 0.985 | S. cerevisiae deletion strains, locus YNL271C, strain bni1, active compounds read low 1.02 | S. cerevisiae deletion strains, locus YNL298W, strain CLA4, active compounds read low 0.998 | S. cerevisiae deletion strains, locus YNL307C, strain MCK1, active compounds read low 0.995 | S. cerevisiae deletion strains, locus YNL322C, strain KRE1 (second series), active compounds read low 0.958 | S. cerevisiae deletion strains, locus YNL322C, strain KRE1, active compounds read low 0.994 | S. cerevisiae deletion strains, locus YNR049C, strain mso1, active compounds read low 0.971 | S. cerevisiae deletion strains, locus YNR052C, strain pop2, active compounds read low 1 | S. cerevisiae deletion strains, locus YOL012C, strain htz1 0.872 | S. cerevisiae deletion strains, locus YOL147C, strain pex11, active compounds read low 1 | S. cerevisiae deletion strains, locus YOR001W, strain rrp6, active compounds read low 0.932 | S. cerevisiae deletion strains, locus YOR061W, strain CKA2, active compounds read low 0.981 | S. cerevisiae deletion strains, locus YOR069W, strain VPS5, active compounds read low 1.01 | S. cerevisiae deletion strains, locus YOR070C, strain gyp1, active compounds read low 0.975 | S. cerevisiae deletion strains, locus YOR080W, strain dia2, active compounds read low 0.999 | S. cerevisiae deletion strains, locus YOR083W, strain WHI5, active compounds read low 0.998 | S. cerevisiae deletion strains, locus YOR106W, strain vam3, active compounds read low 0.973 | S. cerevisiae deletion strains, locus YOR136W, strain idh2, active compounds read low 0.998 | S. cerevisiae deletion strains, locus YOR144C, strain elg1, active compounds read low 0.987 | S. cerevisiae deletion strains, locus YOR184W, strain ser1, active compounds read low 1 | S. cerevisiae deletion strains, locus YOR231W, strain MKK1, active compounds read low 1.05 | S. cerevisiae deletion strains, locus YOR265W, strain rbl2, active compounds read low 0.99 | S. cerevisiae deletion strains, locus YOR270C, strain vph1, active compounds read low 0.967 | S. cerevisiae deletion strains, locus YOR290C, strain snf2, active compounds read low 0.992 | S. cerevisiae deletion strains, locus YOR316C, strain cot1, active compounds read low 0.994 | S. cerevisiae deletion strains, locus YPL051W, strain arl3, active compounds read low 1 | S. cerevisiae deletion strains, locus YPL055C, strain LGE1, active compounds read low 1.02 | S. cerevisiae deletion strains, locus YPL078C, strain atp4, active compounds read low 0.965 | S. cerevisiae deletion strains, locus YPL106C, strain sse1, active compounds read low 0.963 | S. cerevisiae deletion strains, locus YPL240C, strain hsp82, active compounds read low 0.982 | S. cerevisiae deletion strains, locus YPL241C, strain CIN2, active compounds read low 0.996 | S. cerevisiae deletion strains, locus YPL256C, strain CLN2, active compounds read low 1.04 | S. cerevisiae deletion strains, locus YPR119W, strain clb2, active compounds read low 0.981 | S. cerevisiae deletion strains, locus YPR141C, strain kar3, active compounds read low 0.981 | S. cerevisiae deletion strains, locus YPR163C, strain tif3, active compounds read low 0.992 | S. cerevisiae deletion strains, locus YPR167C, strain met16, active compounds read low 0.982 | S. cerevisiae deletion strains, strain wtn01, active compounds read low 1.02 | S. cerevisiae strains, strain wild type, active compounds read low 1.01
